In all, about 48,000 compounds went through this assay and about 13,000 (27%) showed an effect of 50% or more. The list shows a part of the results.
Each molecule was assayed on Wolbachia pipientis (assay: Anti-Wolbachia Cell-Based Screen). Settings: 5 µM.
Type: functional
Set-up: scale not given: in the data most compounds retested in dose-response had high values

Compared with `O=C(Nc1ccccc1C(=O)N1CCCC1)NC1CCOCC1`, `O=C([C@H]1CN(Cc2nccs2)C[C@H]2OCC[C@@H]12)N1CCCC1` is lower in “Percent Effect” value: -1.242% for the first, -16.26% for the second.

Compared with `Cc1ccc(CN2CCC(c3nnc(CN4CCCCC4)n3C)CC2)o1`, `CN1CC[C@H](c2nnc(-c3cncn3C)o2)C1` is higher in “Percent Effect” value: -6.981% for the first, -6.33% for the second.

Compared with `CCn1cc(CNC(=O)CCc2nnc(-c3ccc(C)s3)o2)cn1`, `CCOC(=O)NC(CNC(=O)CCc1ccccn1)CC(C)C` (stereo not given) is lower in “Percent Effect” value: 1.856% for the first, -10.22% for the second.

Compared with `Cc1ccsc1CN1CC[C@H]2O[C@H](C(=O)N3CCCO3)CC[C@H]21`, `CN1CCN(C(=O)[C@H]2CC[C@@H]3[C@@H](CCN3Cc3nccs3)O2)CC1` is higher in “Percent Effect” value: -0.787% for the first, 100.9% for the second.

Going from `CN1CCN(C(=O)[C@H]2C[C@H]3[C@H](CCN3Cc3nccs3)O2)CC1` to `CS(=O)(=O)N1C[C@H]2N(c3ncccn3)CCC[C@@]2(C(=O)NCC2CC2)C1`, the “Percent Effect” value falls from 108.2% to 106.2%.

Going from `O=C(NCCCO)C1(CC2CC(c3ccc(F)cc3)=NO2)CCOCC1` (stereo not given) to `O=C(NCCO)C1(CC2CC(c3ccc(F)cc3)=NO2)CCOCC1` (stereo not given), the “Percent Effect” value falls from 116.1% to 103.4%.

First: O=C(NCc1nncn1C1CC1)C1(c2ccc(F)cc2)CCOCC1
Second: CN(C)C1(CNC(=O)C2CCCN2Cc2ccc(F)cc2)CCOCC1 (stereo not given)
The “Percent Effect” value of the first is higher: 7.233% for the first, -14.73% for the second.

First: CC(C)NC(=O)C1(CC2CC(c3ccc(F)cc3)=NO2)CCNCC1.O=C(O)CC(O)(CC(=O)O)C(=O)O (stereo not given)
Second: CC(C)NC(=O)N1CCC2(CC1)NC(=O)CC2c1ccncc1.O=C(O)C(F)(F)F (stereo not given)
The “Percent Effect” value of the first is higher: 90.44% for the first, -5.587% for the second.

Compared with `O=C(Nc1ccc(F)cc1)NC1(CCO)CCOCC1`, `CS(=O)(=O)N1C[C@H]2CNC[C@@]2(C(=O)NCCOc2ccccc2)C1` is higher in “Percent Effect” value: -10.62% for the first, -7.447% for the second.

First: CNS(=O)(=O)c1cc(C(=O)N2CCCCCC2CC(C)C)co1 (stereo not given)
Second: CNC(=O)[C@@]12CCCN(c3ncccn3)[C@@H]1CN(C(=O)NC(C)C)C2
The “Percent Effect” value of the first is higher: 3.036% for the first, -11.1% for the second.

Going from `O=C(c1cccnc1O)N(Cc1ccsc1)CC1CCCO1` (stereo not given) to `CC(C)CN1C[C@H]2N(c3ncccn3)CCC[C@@]2(C(=O)NCC2CC2)C1`, the “Percent Effect” value rises from -13.31% to 98.73%.

First: CNC(=O)[C@@]12CCCN(c3ncccn3)[C@@H]1CN(c1ncc(F)cn1)C2
Second: CNC(=O)[C@@]12CCCN(c3ncccn3)[C@@H]1CN(c1ncc(C)cn1)C2
The “Percent Effect” value of the first is higher: 0.8573% for the first, -6.772% for the second.

`CNC(=O)N1C[C@H]2N(c3ncccn3)CCC[C@@]2(C(=O)NCC2CC2)C1` was tested, and the “Percent Effect” value was 110.5%.
